40 compounds from PubChem BioAssay (Tox21) can be followed below.

Several values for one entry are separate records, joined by “and”; a condition that tells them apart may be missing. Equal values may be shown once. Inconclusive results are not listed. Where a call stands in place of a potency, no number is given. Some structures have more than one record in an assay (separate samples or runs), and their calls can disagree. Activity calls are given as the source filed them. Calls come from the whole dose curve; as a rule, active = well fitted activation curve with a large enough effect in the repeat runs; inconclusive = weak or mixed curves; inactive = flat fitted curve, though single readings scatter.
Potency is the fitted concentration of half-maximal effect.

A short description of the test: A CellTox Green Cytotoxicity Assay to monitor cytotoxicity in HepG2 cells - 24 hour (AID 1224878). Note: nearly all actives have a fitted effect of over 45% in size. The conditions noted are these: CellTox Green fluorescence; series mostly up to 76.8 µM. The text has this:
National Center for Advancing Translational Sciences [NCATS]
NIH Chemical Genomics Center [NCGC]
U.S. Environmental Protection Agency [EPA]
National Institutes of Environmental Health Sciences [NIEHS]
National Toxicology Program [NTP]
Cell-based models are critical for drug discovery. Determining the natural cytotoxic effects resulting from test compounds is an essential research activity. A CellTox Green Cytotoxicity Assay to monitor cytotoxicity in real time of continues cell culture during 40 hours of the compound treatment was used to screen Tox21 10K library compounds in HepG2 cells. CellTox Green Cytotoxicity Assay is a nonlytic, homogeneous, biofluorescent method to measure cytotoxicity in cell culture after experimental manipulation. The assay system uses a proprietary asymmetric cyanine dye that is excluded from viable cells but preferentially stains the dead cell's DNA. […] Viable cells produce no appreciable increases in fluorescence. Therefore, the fluorescence signal produced by the binding interaction with dead cell DNA is proportional to cytotoxicity.
The mixture of HepG2 cell suspension and reagents were dispensed at 600cells/6 ul/well in 1536-well tissue culture treated black solid bottom plates using a Multidrop dispenser. After the assay plates were incubated at a 37 C/5% CO2 incubator for 5 hours, 23 nL of compounds dissolved in DMSO, positive and negative controls was transferred to the assay plate by a pintool work station. The plates were incubated at 37 C for 40 hours. The fluorescence intensity were measured at 0h, 8h, 16h, 24h, 32h and 40h time points using ViewLux plate reader during compound treatment.
Take `CCN(CC)C(=O)/C(Cl)=C(\C)OP(=O)(OC)OC`: the Potency result was “inactive”.

On to `O=P(Oc1ccccc1)(Oc1ccccc1)Oc1ccccc1`, for which the Potency result was “inactive”.

On to `Clc1nc(Cl)nc(Cl)n1`, for which the Potency result was “inactive”.

Turning to `CCOP(=S)(OCC)O/N=C(\C#N)c1ccccc1`, the Potency result is “inactive”.

As for `CCCCCCOC(=O)c1ccccc1C(=O)OCCCCCC`, the Potency result is “inactive”.

`CCCCN(CCCC)N=O`: the Potency result is “inactive”.

For `CC(C)(OOC(C)(C)c1ccccc1)c1ccccc1`, the Potency entry was “inactive”.

`C=CCc1ccc2c(c1)OCO2`: the Potency entry was “inactive”.

For the compound `CCC(=O)O[C@H]1CC[C@H]2[C@@H]3CCC4=CC(=O)CC[C@]4(C)[C@H]3CC[C@]12C`, the Potency was 43.6 µM (active).

For the compound `Cc1cc(Cl)ccc1OCCCC(=O)O`, the Potency entry is “inactive”.

As for `O=C(Nc1ccc(Br)cc1)c1cc(Br)cc(Br)c1O`, the Potency is 38.9 µM (active).

As to `O=C1C=CC(=O)C=C1`, the Potency entry is “inactive”.

`CCCCC(CC)COC(=O)c1ccc(C(=O)OCC(CC)CCCC)c(C(=O)OCC(CC)CCCC)c1` (stereo not given): the Potency result was “inactive”.

As to `C=CCN(CC=C)C(=O)C(Cl)Cl`, the Potency result is “inactive”.

Take `Cc1ccccc1[N+](=O)[O-]`: the Potency result is “inactive”.

In the case of `Oc1ccc(-c2ccccc2)cc1`, the Potency entry was “inactive and 49 µM (active)”.

On to `Cc1ccc(N)c(N)c1`, for which the Potency result is “inactive”.

In the case of `C=CC(=O)OCCO`, the Potency entry was “inactive”.

For `O=[N+]([O-])c1cccc2ccccc12`, the Potency result was “inactive”.

Turning to `Cc1ccc(OP(=O)(Oc2ccc(C)cc2)Oc2ccc(C)cc2)cc1`, the Potency entry was “inactive”.

As to `S=C1NCCN1`, the Potency entry was “inactive”.

`C#CCOS(=O)OC1CCCCC1Oc1ccc(C(C)(C)C)cc1` (stereo not given): the Potency result is “inactive”.

As to `CCOC(=S)S`, the Potency entry was “inactive”.

In the case of `CCC(CC)Nc1c([N+](=O)[O-])cc(C)c(C)c1[N+](=O)[O-]`, the Potency result was “inactive”.

Turning to `O=C(CCl)c1ccccc1`, the Potency result is “inactive”.

Take `ClC1C(Cl)C(Cl)C(Cl)C(Cl)C1Cl` (stereo not given): the Potency entry was “inactive and 43.6 µM (active)”.

Turning to `Nc1cccnc1`, the Potency entry was “inactive”.

Regarding `C[C@]12CCC(=O)C[C@@H]1CC[C@@H]1[C@@H]2CC[C@]2(C)[C@@H](O)CC[C@@H]12`, the Potency entry is “inactive”.

Regarding `CC(C)(C)c1ccccc1O`, the Potency is 49.5 µM (active).

Take `CC(C)C(=O)OCC(C)(C)C(OC(=O)C(C)C)C(C)C` (stereo not given): the Potency result was “inactive”.

For `CCN(N=O)C(N)=O`, the Potency result is “inactive”.

For `c1ccc(N=Nc2ccccc2)cc1`, the Potency result was “inactive”.

For the compound `CCOc1cc(Oc2ccc(C(F)(F)F)cc2Cl)ccc1[N+](=O)[O-]`, the Potency entry is “inactive”.

`CC(C)Oc1cc(-n2nc(C(C)(C)C)oc2=O)c(Cl)cc1Cl`: the Potency entry was “inactive”.

For `Cc1c(COC(=O)[C@@H]2[C@H](/C=C(\Cl)C(F)(F)F)C2(C)C)cccc1-c1ccccc1`, the Potency entry is “inactive”.

Turning to `CN(C)c1ccc(C(=O)c2ccc(N(C)C)cc2)cc1`, the Potency result was “inactive”.

For the compound `CC(C)NC(C)C`, the Potency result was “inactive”.

Regarding `O=c1oc2ccccc2c(O)c1C(CC(O)c1ccc(-c2ccc(Br)cc2)cc1)c1ccccc1` (stereo not given), the Potency result was “inactive”.

Turning to `COP(=S)(OC)Oc1ccc([N+](=O)[O-])cc1`, the Potency entry is “inactive”.

Consider `CCOCN(C(=O)CCl)c1c(C)cccc1CC`, for which the Potency result is “inactive”.
